A selection: hits, their analogues and other compounds. The true share with any hit is near 19%.
DT40 TDP1 no CPT: qHTS for Inhibitors of human tyrosyl-DNA phosphodiesterase 1 (TDP1): qHTS in cells in absence of CPT | Potency, µM (top dose mostly 46.2 µM), most hits filed as inhibitors | 15% of 420,000 active | DT40 Tdp1-/- hTDP1 cells, no CPT, ATP luminescence, 48 h; further: nearly all actives have a fitted effect of over 55% in size
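Readout: luminescence from CellTiter-Glo after 30 min in the dark at RT. Cells: DT40 Tdp1-/- with stable hTDP1, 400/well. Exposure: compounds alone, ≥48 hr, 37 °C.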
Giardia killer: Small Molecules that selectively kill Giardia lamblia: qHTS | AID 540267, 2011 | 0.15% of 340,000 active | Giardia lamblia trophozoite viability | activity change, % at 7.66 µM, hits read low; in the data active means activity change below about -80%; inconclusive means between about -30% and that limit;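 further: parasites exposed to compound for two days anaerobically before the ATP read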
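Trophozoites 100 cells/well + cpd; 48 hrs, 37 deg C, anaerobic. ATPLite 1-Step added, 15-30 min RT, luminescence read (ATP-based viability).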
TDP1 inh: qHTS Assay for Inhibitors of Tyrosyl-DNA Phosphodiesterase (TDP1) | 0.28% of 350,000 active | Tyrosyl-DNA phosphodiesterase 1 (Homo sapiens), Q9NUW8 | Potency, µM (titrated, usually from 130 µM), usual class: inhibitors | recombinant TDP1, AlphaScreen DNA substrate cleavage; further: nearly all actives have a fitted effect of over 40% in size
Target sequence (Q9NUW8 whole entry, looked up): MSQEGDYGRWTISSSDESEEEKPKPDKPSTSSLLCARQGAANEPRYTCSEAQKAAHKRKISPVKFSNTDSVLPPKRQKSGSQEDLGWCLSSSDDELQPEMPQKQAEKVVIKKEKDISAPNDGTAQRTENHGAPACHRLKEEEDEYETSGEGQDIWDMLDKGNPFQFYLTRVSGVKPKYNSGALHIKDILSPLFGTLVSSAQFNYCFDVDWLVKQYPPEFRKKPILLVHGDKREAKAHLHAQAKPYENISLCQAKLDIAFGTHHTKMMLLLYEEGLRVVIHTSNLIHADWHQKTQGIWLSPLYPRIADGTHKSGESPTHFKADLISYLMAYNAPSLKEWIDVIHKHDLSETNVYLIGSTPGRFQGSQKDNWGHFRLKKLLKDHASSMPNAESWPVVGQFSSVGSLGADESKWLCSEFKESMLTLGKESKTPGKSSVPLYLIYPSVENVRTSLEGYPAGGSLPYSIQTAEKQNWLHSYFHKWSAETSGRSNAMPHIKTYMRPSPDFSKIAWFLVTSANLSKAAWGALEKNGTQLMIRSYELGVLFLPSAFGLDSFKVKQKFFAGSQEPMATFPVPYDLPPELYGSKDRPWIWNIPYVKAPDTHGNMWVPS
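AlphaScreen read-out: signal falls as enzyme removes the 3' tyrosine-FITC from a 5'-biotinylated DNA oligo (15 nM, 5 min, RT). Enzyme was E. coli-made recombinant Tdp1 at 1 nM, exposed to compound for 15 min beforehand; beads 10 ug/ml, 10 min.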
ELG1 DNA repair: qHTS screen for small molecules that inhibit ELG1-dependent DNA repair in human embryonic kidney (HEK293T) cells expressing luciferase-tagged ELG1; HEK293T ELG1-luciferase reporter, luminescence, 16 h; DNA damage induced by 5-fluorouridine; Potency, µM (titrated, usually from 46.1 µM), most hits filed as inhibitors; 2.3% of 330,000 active; AID 504467, 2011; further: nearly all actives have a fitted effect of over 55% in size
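HEK293T cells expressing luciferase-tagged ELG1 (2,000/well) received 5-Fluorouridine plus compound or DMSO for 16 hr at 37 °C. Luciferase was read by ONE-Glo luminescence after 30 min at room temperature.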
IL-1B inflam inh: qHTS for Inhibitors of Inflammasome Signaling: IL-1-beta AlphaLISA Primary Screen; activity change, % at 57.5 µM; THP-1 LPS/ATP IL-1B secretion, AlphaLISA, 16 h; stronger effect = lower value; 4.7% of 360,000 active; in the data active means activity change below about -50%; inconclusive means mostly about -30% to -49%
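THP-1 cells pretreated 1 hr with compounds (up to 57.5 uM final), then stimulated with LPS (250 ng/mL final) plus ATP (1.25 mM final); secreted IL-1B measured by AlphaLISA after 16 hr, decreased signal indicating inhibition.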
DT40 TDP1 CPT: qHTS for Inhibitors of human tyrosyl-DNA phosphodiesterase 1 (TDP1): qHTS in cells in presence of CPT | chicken DT40 Tdp1-/-;hTDP1 cells + 20 nM CPT, ATP luminescence, 48 h | Potency, µM (highest dose often 46.2 µM), actives largely listed as inhibitors | 12% of 420,000 active | AID 686979, 2013; further: nearly all actives have a fitted effect of over 55% in size
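Chicken DT40 Tdp1-/- cells stably complemented with human TDP1 were seeded at 400 cells/well in medium containing 20 nM camptothecin, exposed to pin-transferred compounds, and grown at 37 °C for at least 48 hr. Viability was read as ATP luminescence.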
Numbers stand for hits. Unless noted, the call rests on the fitted dose curve; in most records, active means well fitted curve in the direction sought with a large enough effect; inconclusive means small, poorly fitted or top-dose-only effect, or another doubt; inactive means no such curve, though single readings can be large; an effect the other way counts as inactive or inconclusive.

For COc1ccc2oc(-c3cccc(NC(=O)c4sc5c([N+](=O)[O-])cccc5c4Cl)c3)nc2c1 the results were TDP1 inh inactive.
For COc1cc(/C=N/Nc2ccccn2)ccc1OCC(C)C the results were DT40 TDP1 no CPT 10µM, Giardia killer inactive, TDP1 inh inactive, ELG1 DNA repair inconclusive, IL-1B inflam inh inactive and DT40 TDP1 CPT inconclusive.
CCc1nc(SCC(N)=O)c2c(=O)n(C)c(=O)n(C)c2n1 was read as DT40 TDP1 no CPT inactive, Giardia killer inactive, TDP1 inh inactive, ELG1 DNA repair inactive, IL-1B inflam inh inactive and DT40 TDP1 CPT inactive.
Screening Cc1nn(-c2ccccc2)c2c1C1(C(=O)N(C)c3ccccc31)C(C#N)=C(N)O2 (stereo unspecified) returned DT40 TDP1 no CPT inconclusive, Giardia killer inactive, TDP1 inh inactive, ELG1 DNA repair inactive, IL-1B inflam inh inactive and DT40 TDP1 CPT 16µM.
`CCOC(=O)[C@]12CCCC=C1N(Cc1ccc3c(c1)OCO3)C(=O)[C@H](CC(=O)N1CCC(c3ccccc3)CC1)C2` gave DT40 TDP1 no CPT 20.6µM, IL-1B inflam inh -76.4 and DT40 TDP1 CPT 18.4µM.
`CCNc1ncc2nc(-c3cccs3)c(=O)n(Cc3cccs3)c2n1` gave DT40 TDP1 no CPT inactive and DT40 TDP1 CPT inactive.
For Cc1cc(C)cc(N(CC(=O)Nc2ccccc2)C2=NC3CS(=O)(=O)CC3S2)c1 (stereo unspecified) the results were DT40 TDP1 no CPT inconclusive, Giardia killer inactive, TDP1 inh inactive, ELG1 DNA repair inactive, IL-1B inflam inh -94.1 and DT40 TDP1 CPT inconclusive.
Screening COc1cc(NC(=O)CN2C(=O)CN(C)C(=O)c3ccccc32)cc(OC)c1OC returned DT40 TDP1 no CPT inactive, TDP1 inh inactive and DT40 TDP1 CPT inactive.
NS(=O)(=O)Nc1ccccc1Br was read as Giardia killer inactive and TDP1 inh inactive.
Screening COc1cc(OC)nc(C(NC(=O)C2CCN(Cc3c[nH]c4ccccc34)CC2)c2ccc(Cl)cc2)n1 (stereo unspecified) returned DT40 TDP1 no CPT 18µM, IL-1B inflam inh -61 and DT40 TDP1 CPT inconclusive.
`Cc1cc(Nc2cccc(F)c2)nc(NCc2ccccc2)n1` gave DT40 TDP1 no CPT 5.8µM, Giardia killer inactive, TDP1 inh inactive, ELG1 DNA repair inactive, IL-1B inflam inh -101.9 and DT40 TDP1 CPT 4.11µM.
Screening CC(=O)N[C@@H](C)c1nc2ccccc2n1CCCN1CCN(c2nc(-c3ccc(C)cc3)cs2)CC1 returned DT40 TDP1 no CPT 1.03µM, Giardia killer inactive, ELG1 DNA repair inconclusive, IL-1B inflam inh inactive and DT40 TDP1 CPT 1.03µM.
Screening CCCNC(=O)C1CCN(S(=O)(=O)c2ccc3c(c2)CCCN3C(C)=O)CC1 returned DT40 TDP1 no CPT inconclusive, TDP1 inh inactive and DT40 TDP1 CPT inactive.
`CSc1ncc(C(=O)Nc2cccc(C)c2C)c(-c2ccccc2)n1` gave DT40 TDP1 no CPT inactive, TDP1 inh inactive and DT40 TDP1 CPT inactive.
CCOC(=O)N1CCc2c(sc3c2c(=O)n(-c2ccc(CC)cc2)c(=O)n3Cc2cc(C)ccc2C)C1 was read as DT40 TDP1 no CPT inactive, TDP1 inh inactive and DT40 TDP1 CPT inactive.
Cc1nc2ccccc2c(=O)n1/N=C/c1ccccn1 was read as DT40 TDP1 no CPT inactive, Giardia killer inactive, TDP1 inh inactive, ELG1 DNA repair inconclusive, IL-1B inflam inh inactive and DT40 TDP1 CPT inactive.
CCn1cnc2c(Nc3ccc(CCC(=O)N=C(N)N)cc3)nc(C#N)nc21 was read as TDP1 inh inactive.

Bioassay records: PubChem, National Center for Advancing Translational Sciences (NCATS)
